PubChem BioAssay (NCATS)
Results filed as inconclusive are left out. Unmarked numbers belong to inactive results. The source made the active and inactive calls. Calls follow the shape of the dose curve; as a rule, active = well fitted cell-killing curve with a large enough effect; inconclusive = small, poorly fitted or top-dose-only effect; inactive = flat fitted curve, though single readings scatter.

Test: NCATS anti-infectives library activity on HEK293 viability as a counter-qHTS vs the C. elegans viability qHTS (AID 1745854)
Settings: HEK293 viability counter-screen; series mostly up to 41.8 µM; activity change, negative = cytotoxicity: at the top concentration
Excerpt: Assay Development and Screening Technology Laboratory (ADST)
National Center for Advancing Translational Sciences (NCATS), Rockville, MD
National Institute of Health (NIH), Bethesda, Maryland
Caenorhabditis elegans has helped elucidate the evolutionarily conserved genetics underlying pathways and cellular processes implicated in human disease and may be ideally positioned to reveal novel pharmacological properties of exiting drugs. The organism's short life cycle and microscopic size is applicable to the technical requirements of high-throughput screening. Here a quantitative high-throughput screening (qHTS)-based forward chemical biology platform has been developed using C. elegans. 384-well microtiter plate laser scanning cytometry was used in the rapid detection and quantification of the fluorescent protein-encoded phenotype to score worm viability. In a proof-of-concept study, the pharmacological qHTS profile obtained from a library of 643 anti-infective compounds.
1. Inglese, J., Auld, D. S., Jadhav, A., Johnson, R. L., Simeonov, A., Yasgar, A., Zheng, W., and Austin, C. P. (2006) Quantitative high-throughput screening: A titration-based approach that efficiently identifies biological activities in large chemical libraries, P Natl Acad Sci USA 103, 11473-11478.
2. Auld, D. S., Johnson, R. L., Zhang, Y. Q., Veith, H., Jadhav, A., Yasgar, A., Simeonov, A., Zheng, W., Martinez, E. D., Westwick, J. K., Austin, C. P., and Inglese, J. (2006) Fluorescent protein-based cellular assays analyzed by laser-scanning microplate cytometry in 1536-well plate format, Method Enzymol 414, 566-589.
3. Zuck, P., Lao, Z., Skwish, S., Glickman, J. F., Yang, K., Burbaum, J., and Inglese, J. (1999) Ligand-receptor binding measured by laser-scanning imaging, Proc Natl Acad Sci U S A 96, 11122-11127.
PROTOCOL TABLE (as described by Inglese J, Shamu CE and Guy RK. 2007)
SEQUENCE No. (e.g., 1, 2, 3, etc.); […] (e.g., C. elegans, Compounds, Incubation, Read, etc.); VALUE and DESCRIPTION.
1. Compounds. Library compounds and digitonin control added at 25 nL per well to 7 assay ready 1536-well Greiner white/solid bottom high base, TC plates and two DMSO control plates, transferred by Echo acoustic dispenser.
2. Cells. Seed 1500 HEK293 per well in 6 uL into assay ready Greiner 1536-well plates.
3. Incubation. Incubate plated cells with compounds at 37C in 5% CO2, 95% RH for 24 hr.
4. Reagent. Add 4 uL of CellTiter-Glo reagent from Promega per well of Greiner 1536-well plates with BioRAPTR FRD.
5. Incubation. Incubate treated cells at room temperature for 10 min., protect from light.
6. Detector. CellTiter-Glo luminescence measured using CCD-based camera (Viewlux) with settings as follows: Exposure, 1 sec; Gain, High; Speed, Slow; Binning, 2X.
NOTES (numbers refer to Sequence numbers above; values are from representative experiments)
1. NIH Anti-Infectives library pre-dispensed into 7 assay ready 1536-well Greiner white/solid bottom high base, TC plates with Echo 555 acoustic dispenser. Most compounds dispensed at 10 mM high concentration and plated in 7-pt 1:5 inter-plate titration at 25 nl / well for a final assay concentration range of 41.7 uM - 2.7 nM. Two 1536-well Greiner assay plates of DMSO plated as screening controls to be read at the beginning and the end of the screen. Controls included DMSO vehicle control added at 25 nl/well to each well of column 1 and […] (83.3 uM final assay concentration), and Digitonin titrated 1:2 at 25 nl/ well to column 4 in duplicate for a final assay concentration range of 83.3 uM - 2.5 nM.
2. HEK293 cells grown for 48 hr in one T175 culture flask in DMEM high glucose media supplemented with 10% FBS and 1% Pen/Strep antibiotic. Cells trypsinized and diluted in 10 ml supplemented media, strained through 40 µm cell strainer, and diluted to a total volume of 40 ml with supplemented media. […]
% is scaled to controls: 0 for no effect and ±100 for the full control effect; potency is read from the fitted curve at half-maximal effect.

SMILES | activity change, negative = cytotoxicity | Potency
CC(C)OC(=O)[C@H](C)N[P@](=O)(OC[C@H]1O[C@@H](n2ccc(=O)[nH]c2=O)[C@](C)(F)[C@@H]1O)Oc1ccccc1 | -12.9% | 
COc1ccc(C(=O)N2CCN(c3ccc4c(c3)CCC(=O)N4)CC2)cc1OC | 0.671% | 
COC(=O)C1=C(C)NC(c2ncc(F)cc2F)=N[C@H]1c1ccc(F)cc1Cl | -29.6% | 
Cc1cnc(NC(=O)c2cc(S(=O)(=O)N(C)C)ccc2N2CCCC2)s1 | -9.27% | 
COc1ccnc2[nH]cc(C(=O)C(=O)N3CCN(C(=O)c4ccccc4)C[C@H]3C)c12 | -0.248% | 
Cc1cc(Nc2cc(N)ncn2)c(=O)n2c1C(=O)NC21CCCCC1 | -3.26% | 
c1ccc(CNCc2ccc(CN3CCCNCCNCCCNCC3)cc2)nc1 | 6.67% | 
O=c1cc(-c2ccc(O)c(O)c2)oc2cc(O[C@@H]3O[C@H](CO)[C@@H](O)[C@H](O)[C@H]3O)cc(O)c12 | 5.5% | 
COC[C@@H](c1ccc(C(F)(F)F)cc1)N1CCN(C2(C)CCN(C(=O)c3c(C)ncnc3C)CC2)C[C@@H]1C | -4.67% | 
O=c1[nH]nc2c3c(cccc13)NC(CN1Cc3ccccc3C1)=N2 | 14.1% | 
O=C(Cc1ccccc1)Nc1nnc(CCSCCc2nnc(NC(=O)Cc3ccccc3)s2)s1 | -18.1% | 
CN(C)c1cc(NC(=O)CNC(C)(C)C)c(O)c2c1C[C@H]1C[C@H]3[C@H](N(C)C)C(=O)C(C(N)=O)=C(O)[C@]3(O)C(=O)C1=C2O | 3.88% | 
CC(C)=CCC1=C(O)c2ccccc2C(=O)C1=O | -14.4% [at 83.3 µM] | 
Cn1cc(/C=C/C(=O)c2cccc(F)c2)cc1/C=C/C(=O)NO | -7.35% | 
Nc1cccc2c1CN([C@H]1CCC(=O)NC1=O)C2=O | -0.628% | 
NC1=N[C@@]2(c3cc(NC(=O)c4ccc(F)cn4)ccc3F)COC[C@H]2CS1 | 2.7% | 
Cc1cccc(/C=N/Nc2cc(N3CCOCC3)nc(OCCc3ccccn3)n2)c1 | -7.81% | 
Cc1ccc(-c2ccc(C)cn2)nc1 | -4.8% | 
CC(C)=CCC[C@](C)(O[C@@H]1O[C@H](CO[C@@H]2O[C@H](CO)[C@@H](O)[C@H](O)[C@H]2O)[C@@H](O)[C@H](O)[C@H]1O)[C@H]1CC[C@]2(C)[C@@H]1[C@H](O)C[C@@H]1[C@@]3(C)CC[C@H](O[C@@H]4O[C@H](CO)[C@@H](O)[C@H](O)[C@H]4O[C@@H]4O[C@H](CO)[C@@H](O)[C@H](O)[C@H]4O)C(C)(C)[C@@H]3CC[C@]12C | 8.94% [at 18.2 µM] | 
CN1C(N)=N[C@](C)(c2cc(NC(=O)c3ccc(F)cn3)ccc2F)CS1(=O)=O | 0.828% | 
CN(C)Cc1ccc(S(=O)(=O)n2ccc(/C=C/C(=O)NO)c2)cc1 | -22.9% | 
C[C@]12CCC3[C@@H](CC[C@H]4NC(=O)C=C[C@]34C)[C@@H]1CC[C@@H]2C(=O)Nc1cc(C(F)(F)F)ccc1C(F)(F)F (some centres undefined) | 4.34% | 
Cc1c(-c2ccc(-c3ccccc3F)cc2)nc2ccc(F)cc2c1C(=O)O | -15.4% | 
CNC(=O)[C@@H](NC(=O)[C@H](CC(C)C)[C@H](O)C(=O)NO)C(C)(C)C | -5.04% | 
C=CC(=O)N1CC/C(=C\c2ccc(F)c([N+](=O)[O-])c2)C(=O)/C(=C/c2ccc(F)c([N+](=O)[O-])c2)C1 |  | 1780 nM (active)
CC(=O)N1c2ccc(-c3ccc(C(=O)O)cc3)cc2[C@H](Nc2ccc(Cl)cc2)C[C@@H]1C | -2.75% | 
Cc1c(-c2cnccn2)ssc1=S | -12.8% | 
CC#Cc1cncc(-c2ccc3c(c2)[C@@]2(N=C(C)C(N)=N2)C2(CCC(OC)CC2)C3)c1 (some centres undefined) | -0.747% | 
CC(=O)O/N=C1\C(=O)N(Cc2cc(Cl)ccc2Cl)c2ccc(Cl)cc21 | 1.01% | 
